{
  "source": "PubChem BioAssay AID686978",
  "about": "(National Center for Advancing Translational Sciences (NCATS), 2013)",
  "note": "Among all 420,000 compounds or so, about 64,000 (15%) were called active. Inconclusive results (about 27%) are left out. Calls follow the shape of the dose curve; as a rule, active = well fitted inhibition curve with a large enough effect; inconclusive = small, poorly fitted or top-dose-only effect; inactive = flat fitted curve, though single readings scatter. A selection follows. % is scaled to controls: 0 for no effect and ±100 for the full control effect; potency is read from the fitted curve at half-maximal effect.",
  "data": [
    {"test": "qHTS for Inhibitors of human tyrosyl-DNA phosphodiesterase 1 (TDP1): qHTS in cells in absence of CPT; also: nearly all actives have a fitted effect of over 55% in size", "conditions": "DT40 Tdp1-/- hTDP1 cells, no CPT, ATP luminescence, 48 h; activity change, negative = growth inhibition: at 46.2 µM (top of the series)", "summary_of_the_method": "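Luminescent ATP content (CellTiter-Glo) served as the growth readout. Knockout chicken DT40 cells expressing human TDP1 were exposed to compounds without camptothecin for a minimum 48 hr at 37 °C.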", "values": [
      {"smiles": "CCOC(=O)c1c(S(=O)(=O)N2CCC(C(=O)NCc3ccccc3OC)CC2)c(C)n(C)c1C", "activity change, negative = growth inhibition": "-5.74% (inactive)"},
      {"smiles": "O=C(Cc1csc(Nc2nc(=S)[nH]c3ccccc23)n1)NCCCN1CCN(c2cccc(Cl)c2)CC1", "Potency": "9.2 µM (active)"},
      {"smiles": "O=C(NCCN1CCOCC1)Nc1cccc(Cl)c1", "activity change, negative = growth inhibition": "2.52% (inactive)"},
      {"smiles": "O=c1c2ccccc2nc2n1C(CSc1ccc(F)cc1)CN2", "note": "(centres undefined)", "activity change, negative = growth inhibition": "-11.3% (inactive)"},
      {"smiles": "N#CCC(=O)NC(=O)NCC1CC1", "activity change, negative = growth inhibition": "-5.15% (inactive)"},
      {"smiles": "COc1ccc2[nH]cc(CCNc3cc(-c4ccccc4CN(C)C)ncn3)c2c1", "activity change, negative = growth inhibition": "-17.5% (inactive)"},
      {"smiles": "CCCC(O)(CCC)C(=O)NN(C(=O)CCl)c1cccc(C)c1", "Potency": "5.8 µM (active)"},
      {"smiles": "COc1cc2nc(SCC(=O)Nc3ccccc3F)n3nc(-c4ccccc4)nc3c2cc1OC", "activity change, negative = growth inhibition": "0.878% (inactive)"},
      {"smiles": "CC(C)(C)n1nnnc1C(c1ccc(F)cc1)N1CCN(Cc2ccc3c(c2)OCO3)CC1", "note": "(centres undefined)", "activity change, negative = growth inhibition": "-20.6% (inactive)"},
      {"smiles": "CC(=O)c1sc(N2C(=O)c3oc4ccccc4c(=O)c3C2c2ccc(C)cc2)nc1C", "note": "(centres undefined)", "activity change, negative = growth inhibition": "1.93% (inactive)"},
      {"smiles": "CCc1nnc(NC(=O)/C=C/c2ccc(C)o2)s1", "activity change, negative = growth inhibition": "5.94% (inactive)"},
      {"smiles": "COc1ccc(OCc2ccc(-c3nc(C#N)c(N4CCN(c5ccccc5)CC4)o3)o2)cc1", "activity change, negative = growth inhibition": "-19% (inactive)"},
      {"smiles": "CCOc1ccccc1N1C(=O)CC(Sc2nccc(C)n2)C1=O", "note": "(centres undefined)", "Potency": "20.6 µM (active)"},
      {"smiles": "C=CCNc1nnc(SCC(=O)N2CCCCC2)c2ccccc12", "activity change, negative = growth inhibition": "4.38% (inactive)"},
      {"smiles": "Cc1cc(C)c(C#N)c(Nc2cccc(Br)c2)n1", "activity change, negative = growth inhibition": "-1.59% (inactive)"},
      {"smiles": "COc1ccccc1C(=O)Nc1ccnn1C1CCN(Cc2cnn(C)c2)CC1", "activity change, negative = growth inhibition": "-3.57% (inactive)"},
      {"smiles": "Cc1nc2ccccc2c(=O)n1-c1ccc(NS(=O)(=O)c2ccc(F)cc2F)cc1", "activity change, negative = growth inhibition": "-14.2% (inactive)"},
      {"smiles": "CCCCN1C(=O)CC(N2CCOCC2)C1=O", "note": "(centres undefined)", "activity change, negative = growth inhibition": "-1.99% (inactive)"},
      {"smiles": "CCOc1ccc(/C=C(\\C#N)c2nc3ccccc3c(=O)[nH]2)cc1OC", "activity change, negative = growth inhibition": "-28% (inactive)"},
      {"smiles": "Cc1c(C(=O)Nc2cccc(-c3nnc4n3CCCCC4)c2)oc2ccccc12", "Potency": "16.4 µM (active)"},
      {"smiles": "C=CCN(c1ccc(C(=O)Nc2cc(C)cc(C)c2)cc1)S(C)(=O)=O", "activity change, negative = growth inhibition": "-24.1% (inactive)"},
      {"smiles": "CC(=O)C[C@@H]1OC[C@H](CO)N1S(=O)(=O)c1ccc(C)cc1", "activity change, negative = growth inhibition": "11% (inactive)"},
      {"smiles": "CN(c1ccccc1)S(=O)(=O)c1cc(C(=O)OCC(=O)N2CCN(C(=O)c3ccco3)CC2)ccc1Cl", "Potency": "23.1 µM (active)"},
      {"smiles": "O=C(CSc1nc2nccnc2c(=O)n1CCc1c[nH]c2ccccc12)Nc1ccccc1F", "Potency": "8.2 µM (active)"},
      {"smiles": "Cn1c(Nc2ccccc2)cc(=O)n(C)c1=O", "activity change, negative = growth inhibition": "1.8% (inactive)"},
      {"smiles": "Cc1cccc(OCc2ccc(C(=O)Nc3ccc(F)cc3)cc2)c1", "activity change, negative = growth inhibition": "-17.5% (inactive)"},
      {"smiles": "CC(C)(C)C1CCC(=NNC(=O)c2ccc(Br)o2)CC1", "note": "(centres undefined)", "activity change, negative = growth inhibition": "-6.8% (inactive)"},
      {"smiles": "Cc1ccn2c(=O)c(C(=O)NCCC3=CCCCC3)c(O)nc2c1", "Potency": "20.6 µM (active)"},
      {"smiles": "CCN(CC)P(=O)(C(NC(=O)OC)C(F)(F)C(F)(F)C(F)(F)C(F)F)N(CC)CC", "note": "(centres undefined)", "activity change, negative = growth inhibition": "-6.34% (inactive)"}
    ]}
  ]
}
